Rows were chosen to be rich in hits. Some 0.92% of all compounds tested hit in one or more screens of this group.
MEP2 TOR yeast: yeast TOR pathway MEP2-GFP modulation | S. cerevisiae MEP2-GFP strain, flow cytometry GFP, 3 h; 100% = DMSO control level | GFP response vs DMSO, % at 10 µM | 0.51% of 330,000 active | AID 2016;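 active = GFP response versus DMSO above a set limit, roughly screen mean plus 3 SD, cut at about 180% in these data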;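 also: median GFP fluorescence of the barcode-gated MEP2-GFP cells per well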
AGP1 TOR yeast: modulators of TOR pathway AGP1-GFP in S. cerevisiae | 0.02% of 320,000 active | GFP response vs DMSO, % at 10 µM | S. cerevisiae AGP1-GFP multiplex flow cytometry, 3 h; GFP as percent of DMSO wells | AID 2066;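 active = GFP response relative to DMSO above a set limit, near screen average plus 3 SD, cut at about 150% in these data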;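 also: median GFP channel fluorescence of the gated AGP1 strain per well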
LAP4 TOR yeast: yeast TOR pathway LAP4-GFP modulation. S. cerevisiae LAP4-GFP multiplex, flow cytometry GFP, 3 h; median GFP as percent of DMSO wells. GFP response vs DMSO, % at 10 µM. 0.34% of 320,000 active;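 active = GFP response vs DMSO above a set limit, about the screen mean plus 3 SD, cut at about 150% in these data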
RPL19A-GFP yeast: modulators of TOR pathway RPL19A-GFP in S. cerevisiae. S. cerevisiae RPL19A-GFP strain, flow cytometry, 3 h; stronger effect = lower value. percent response vs DMSO, % at 10 µM. 0.3% of 330,000 active. AID 2025;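 active = percent response vs DMSO below 50%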;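 also: median channel GFP fluorescence of the barcoded RPL19A-GFP strain; ratio of sample median GFP to plate DMSO average so 100% = DMSO; lower means less RPL19A-GFP as with rapamycin TOR inhibition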
CIT2 TOR yeast: alters CIT2-GFP fluorescence in TOR pathway yeast screen. S. cerevisiae CIT2-GFP strain, flow cytometry, 3 h; 100 means same as DMSO wells. GFP response vs DMSO, % at 10 µM. 0.065% of 320,000 active. AID 2029;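 active = GFP response relative to DMSO above a set limit, near the screen mean plus 3 SD, cut at about 150% in these data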;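 also: ratio of well median GFP fluorescence to mean of DMSO wells on the plate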
LAP4-GFP pick2: yeast LAP4-GFP modulation, second cherry pick. GFP response vs DMSO, % at 10 µM. 20% of 590 active. S. cerevisiae LAP4-GFP strain, flow cytometry GFP, 3 h. AID 2621. shares compounds with LAP4 TOR yeast;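 active = GFP signal as percent of the solvent control above about 150%, meaning raised reporter expression, limit read from the data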;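 also: ratio of well median GFP fluorescence to plate DMSO mean so 100% = DMSO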
MEP2 cherry2: reconfirmed MEP2-GFP TOR pathway modulator in yeast. GFP response vs DMSO, % at 10 µM. AID 2622. 10% of 590 active. shares compounds with LAP4 TOR yeast. S. cerevisiae MEP2-GFP strain, flow cytometry GFP, 3 h;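 active = GFP signal above 150% of the solvent control wells, that is a rise of more than half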;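 also: median channel GFP fluorescence of all gated yeast cells per well; ratio of median GFP to plate DMSO average so 100% = DMSO level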
RPL19A GFP CP2: second confirmation of modulators of TOR reporter RPL19A-GFP in yeast. shares compounds with LAP4 TOR yeast. GFP response vs DMSO, % at 10 µM. AID 2623. S. cerevisiae RPL19A-GFP strain, flow cytometry GFP, 3 h; stronger effect = lower value; 100% means same as DMSO wells. 3% of 590 active;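 active = under 65% GFP response relative to DMSO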;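 also: median GFP channel fluorescence per well over the all cells gate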
CIT2 GFP CP2: reconfirmed modulator of CIT2-GFP TOR reporter in yeast | shares compounds with LAP4 TOR yeast | S. cerevisiae CIT2-GFP strain, flow cytometry GFP, 3 h; DMSO control wells read 100% | GFP response vs DMSO, % at 10 µM | 8% of 590 active | AID 2624;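 active = GFP response vs DMSO above about 150%, limit read from the data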;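 also: median green fluorescence per well over all gated yeast cells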
AGP1-GFP pick2: yeast AGP1-GFP TOR reporter modulation, second cherry pick. shares compounds with LAP4 TOR yeast. S. cerevisiae AGP1-GFP strain, flow cytometry GFP, 3 h. percent response vs DMSO, % at 10 µM. 590 tested, under 10 active. AID 2643;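 active = over 150 percent of DMSO response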;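 also: median GFP channel fluorescence over all cells without mother daughter split; sample median GFP divided by mean DMSO control so 100% equals DMSO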
Yeast autofluor: compound is autofluorescent in yeast s288c cells; shares compounds with LAP4 TOR yeast; fluorescence change (kMESF span) at 33 µM; 610 tested, under 10 active; S. cerevisiae s288c, 520 nm autofluorescence, flow cytometry, 3 h; stronger effect = higher value; zero means same as solvent-only cells;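 active = fluorescence span over the dose series, or activity score, above about 33, limit read from the data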
An asterisk follows results filed as active; x = no result given; + = active, no number.

SMILES	MEP2 TOR yeast	AGP1 TOR yeast	LAP4 TOR yeast	RPL19A-GFP yeast	CIT2 TOR yeast	LAP4-GFP pick2	MEP2 cherry2	RPL19A GFP CP2	CIT2 GFP CP2	AGP1-GFP pick2	others
CN(c1ccccc1)c1ccc(/C=C/[N+](=O)[O-])cc1	95	87	154*	87	92	128	100	97	115	95
CCc1ccc(NC(=O)C(C)Sc2ccc(S(=O)(=O)N3CCN(C)CC3)cn2)cc1 (stereo unspecified)	96	97	95	94	100	x	x	x	x	x
O=C(CSc1ccc(F)cc1)Nc1cccc(S(=O)(=O)N2CCOCC2)c1	102	112	170*	87	87	102	98	100	107	97
Cc1ccc(C2CC(=O)Oc3cc(O)ccc32)cc1 (stereo unspecified)	97	90	180*	75	70	115	138	89	100	111
O=S(=O)(N/N=C\c1ccc2c(c1)OCO2)c1ccc(F)cc1	95	89	77	103	82	x	x	x	x	x
CCN1/C(=C/C=C/c2sc3ccccc3[n+]2CC)Sc2ccccc21	103	93	160*	87	72	200*	117	76	127	105	Yeast autofluor=0.6
COc1ccc(N2CCN(C3CCCN(C(=O)CN4CCCC4=O)C3)CC2)cc1 (stereo unspecified)	107	104	100	98	98	x	x	x	x	x
O=C(Nc1ccc(O)cc1)C1CCCN1S(=O)(=O)c1ccc(F)cc1 (stereo unspecified)	196*	115	143	107	146	101	101	98	104	99	Yeast autofluor=0
CCOC(=O)C1=C(COC(=O)CNC(=O)c2ccc(C)cc2)NC(=O)NC1C (stereo unspecified)	87	88	82	62	85	98	98	99	104	101
COc1ccccc1C(=O)NC(CCSC)C(=O)NNC(=O)c1ccccc1O (stereo unspecified)	105	107	106	104	93	x	x	x	x	x
CCn1c(C)cc(C(=O)CN2C(=O)c3ccccc3S2(=O)=O)c1C	97	97	92	94	88	x	x	x	x	x
COc1ccc2c(/C=C/c3cc[n+](C)cc3)c[nH]c2c1	207*	117	150*	116	210*	x	x	x	x	x	Yeast autofluor=5.7
COc1ccc(CN2CCN(Cc3ccc(CO)o3)CC2CCO)cc1C (stereo unspecified)	105	104	88	106	106	x	x	x	x	x
COc1cc(OC)cc(OC(=O)C2CCN(S(=O)(=O)c3ccc(OC)c(OC)c3)CC2)c1	97	108	115	99	99	x	x	x	x	x
CN(C)c1ccc(N=Cc2nc(-c3ccccc3)oc2OC(=O)c2ccccc2)cc1	105	98	98	102	108	x	x	x	x	x	Yeast autofluor=0.61
C#CCOCCOCCOCCNc1nc(N2CCN(C(=O)CCCCCCCCCCNC(=O)Cn3cc(CCCCCN)nn3)CC2)nc(N2CCN(C(=O)CCCCCCCCCCNC(=O)[C@H]([C@@H](C)CC)n3cc(CCCCN=C(N)N)nn3)CC2)n1	81	77	151*	86	78	114	133	96	117	106
O=C(COC(=O)c1cccc(OC(F)F)c1)Nc1ncccn1	100	91	96	94	93	x	x	x	x	x
O=c1c2cnn(-c3ccccc3)c2ncn1Cc1ccco1	99	77	121	64	52	130	100	99	98	93	Yeast autofluor=0.1
O=C(NCc1ccccc1C(F)(F)F)C1CCC(=O)N(CCCc2ccccc2)C1 (stereo unspecified)	99	95	96	94	95	x	x	x	x	x
O=S(=O)(Nc1nc2c(s1)CCCC2)c1ccc2ccccc2c1	97	99	94	96	104	x	x	x	x	x
Nc1c(C(=O)NC2CC2)sc2nc3c(c(-c4ccco4)c12)CC/C3=C/c1ccco1	261*	38	195*	71	86	141	113	106	119	101
COc1ccc(/[N+]([O-])=C/c2ccoc2)cc1	99	97	101	94	102	x	x	x	x	x
CCOC(=O)Cn1c(CN2CCOCC2)nc2c1c(=O)n(C)c(=O)n2C	95	106	222*	69	101	108	119	101	115	99
CCOc1ccc(C(=O)OC(C)CN2CCN(C)CC2)cc1 (stereo unspecified)	96	99	105	91	100	x	x	x	x	x
COCC1CCN(Cc2c(C(=O)N3CCc4ccccc4C3)nc3ccc(Cl)cn23)C1 (stereo unspecified)	101	92	71	110	111	x	x	x	x	x
SMILES	MEP2 TOR yeast	AGP1 TOR yeast	LAP4 TOR yeast	RPL19A-GFP yeast	CIT2 TOR yeast	LAP4-GFP pick2	MEP2 cherry2	RPL19A GFP CP2	CIT2 GFP CP2	AGP1-GFP pick2	others
Cc1[nH]n(-c2ccccc2)c(=O)c1C(c1ccccc1[N+](=O)[O-])C(C#N)C#N (stereo unspecified)	95	83	168*	105	100	x	x	x	x	x	Yeast autofluor=1.3
Cc1ccc(NC(=O)C(C)N2CCN(C)CC2)cc1S(=O)(=O)N1CCOCC1 (stereo unspecified)	87	91	92	91	93	x	x	x	x	x
Cc1cc(C)c(OCC(=O)Nc2nc(-c3ccccn3)cs2)c(C)c1	83	75	153*	88	78	x	x	x	x	x	Yeast autofluor=0.3
C=CCOc1ccc(C(=O)/C=C2/C(=O)Nc3ccccc32)cc1	106	105	105	105	97	x	x	x	x	x	Yeast autofluor=-0.2
CCN(CC(=O)Nc1ccccc1C(F)(F)F)CC(=O)NC1CC1	88	97	92	100	97	x	x	x	x	x
O=S(=O)(c1ccc(F)cc1)c1snnc1-c1ccccc1	100	100	131	93	x	122	96	97	108	94
CC1=CN2C(=N)/C(=C/c3ccc([N+](=O)[O-])o3)C(=O)N=C2S1	+	138	863*	226	62	+	+	718	+	243*
COc1cccc(CC(=O)N2CCN(S(=O)(=O)c3ccc(Br)cc3)CC2)c1	96	103	102	101	98	x	x	x	x	x
CN(C)CCCNS(=O)(=O)c1cc(Cl)ccc1Cl	108	96	101	99	96	x	x	x	x	x
Nc1nc(N)c2nc(CNc3ccc(C(=O)NC(CCC(=O)O)C(=O)O)cc3)cnc2n1 (stereo unspecified)	94	101	299*	85	83	327*	218*	101	157*	128	Yeast autofluor=0.1
Cc1ccc2c(nc3s/c(=C\c4ccc(-c5ccccc5C(=O)O)o4)c(=O)n32)c1C	184*	99	126	114	144	x	x	x	x	x	Yeast autofluor=9.1
COc1ccc(/C=C2\C(=O)ON=C2c2ccccc2)cc1	74	72	168*	90	88	160*	115	78	104	86	Yeast autofluor=0.3
